Records with an inconclusive call do not appear. Active and inactive are the calls of the source. Unless noted, calls come from the whole dose curve; as a rule, active = well fitted curve in the direction sought with a large enough effect in the repeat runs; inconclusive = weak or mixed curves; inactive = no such curve, though single readings can be large; an effect the other way counts as inactive or inconclusive.
Legend:
[1] = qHTS assay to identify small molecule antagonists of the estrogen receptor alpha (ER-alpha) signaling pathway using the BG1 cell line in the presence of 0.1 nM 17-beta-estradiol - cell viability counter screen (AID 1259241); note: nearly all actives have a fitted effect of over 40% in size
Summary of the method: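 The cell line endogenously expresses full-length ER-alpha and carries four EREs driving luciferase. Cells are cultured 5 days hormone-free, treated 22 hr with compounds and 0.1 nM estradiol, then viability is read by fluorescence.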

[2] = qHTS assay to identify small molecule antagonists of the androgen receptor (AR) signaling pathway using the MDA cell line in the presence of 0.5 nM R1881 - cell viability counter screen (AID 1259242); note: nearly all actives have a fitted effect of over 45% in size
Summary of the method: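 Cytotoxicity toward MDA-kb2 cells is measured by CellTiter-Fluor live-cell protease fluorescence after 16 hr compound exposure at 37C in the presence of 0.5 nM R1881 stimulator.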

[3] = biological target: Estrogen receptor (Homo sapiens) (UniProt P03372); assay: qHTS assay to identify small molecule antagonists of the estrogen receptor alpha (ER-alpha) signaling pathway using the BG1 cell line in the presence of 0.1 nM 17-beta-estradiol (AID 1259244); note: nearly all actives have a fitted effect of over 50% in size
Sequence of Estrogen receptor (Homo sapiens) (P03372 whole entry, looked up): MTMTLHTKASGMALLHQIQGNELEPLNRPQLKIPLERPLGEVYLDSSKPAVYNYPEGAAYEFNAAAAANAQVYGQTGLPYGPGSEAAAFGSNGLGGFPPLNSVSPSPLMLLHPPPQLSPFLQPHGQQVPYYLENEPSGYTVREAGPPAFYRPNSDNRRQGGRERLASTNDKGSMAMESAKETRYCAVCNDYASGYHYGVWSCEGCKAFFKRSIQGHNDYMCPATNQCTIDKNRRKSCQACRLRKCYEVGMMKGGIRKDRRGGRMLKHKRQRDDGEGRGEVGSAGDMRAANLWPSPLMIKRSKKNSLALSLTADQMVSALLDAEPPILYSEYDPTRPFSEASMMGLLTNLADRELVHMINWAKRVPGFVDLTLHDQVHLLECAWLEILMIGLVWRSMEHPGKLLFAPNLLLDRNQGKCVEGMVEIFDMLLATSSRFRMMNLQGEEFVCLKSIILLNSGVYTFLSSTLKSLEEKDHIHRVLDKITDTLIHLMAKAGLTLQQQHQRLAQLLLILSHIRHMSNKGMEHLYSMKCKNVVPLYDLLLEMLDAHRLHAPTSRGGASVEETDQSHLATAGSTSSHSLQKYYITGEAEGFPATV
Summary of the method: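 After 5 days in hormone-depleted medium (charcoal-stripped serum, no phenol red), VM7Luc4E2 cells were seeded, incubated 24 h, then co-treated with compound and 0.1 nM (final) estradiol for 22 h before luminescence detection.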

[4] = qHTS assay to identify small molecule HDAC inhibitors (AID 1259364); note: nearly all actives have a fitted effect of over 45% in size; note: potency is the fitted concentration of half-maximal effect; for activity change, negative = inhibition: top concentration of the series differs between compounds
Summary of the method: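 Homogeneous cell-based luminescent assay of endogenous class I/II HDAC activity; HCT-116 cells, 2 h compound exposure, 30 min HDAC-Glo development at RT.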

[5] = qHTS assay to identify small molecule HDAC inhibitors - cell viability counter screen (AID 1259365); note: series mostly up to about 92 µM; nearly all actives have a fitted effect of over 50% in size
Summary of the method: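 Viability readout: CellTiter-Glo luminescence. Wild-type HCT-116 cells, 2hr compound treatment following overnight attachment at 37 C.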

[6] = qHTS assay to identify small molecule agonists of the sonic hedgehog signaling (Shh) pathway - cell viability counter screen (AID 1259366); note: nearly all actives have a fitted effect of over 50% in size; note: potency is the fitted concentration of half-maximal effect
Summary of the method: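 Viability measured fluorometrically (CellTiter-Fluor, 1hr, 37C) in 3T3 Gli1-Luc reporter cells after 23hr compound exposure within a 24hr incubation at 37C/5% CO2.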

[7] = qHTS assay to identify small molecule agonists of the sonic hedgehog signaling (Shh) pathway (AID 1259368; calls by dose curve; note: nearly all actives have a fitted effect of over 15% in size; note: potency is the fitted concentration of half-maximal effect;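 for activity change: NIH/3T3-derived 3T3Gli1-Luc cells carrying a stable Gli1-driven firefly luciferase reporter; series mostly up to about 92 µM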)
Summary of the method: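 Steps: seed 3T3 Gli1-Luc cells, incubate 4 hr at 37 C, pin-transfer compounds in DMSO alongside a positive control, incubate 24 hr, add luciferase detection reagent, wait 30 min at room temperature, read luminescence.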

[8] = qHTS assay to identify small molecule antagonists of the sonic hedgehog signaling (Shh) pathway - cell viability counter screen (AID 1259367); note: nearly all actives have a fitted effect of over 55% in size
Summary of the method: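 NIH/3T3-derived Gli1-Luc reporter cells, 2,000/well, plated 4 hr before compound addition, then stimulated with conditioned medium for 24 hr at 37C. Viability measured in the same wells by CellTiter-Fluor fluorescence, reagent added at 23 hr for 1 hr.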

[9] = qHTS assay to identify small molecule phospholipidosis (PLD) inducers (AID 1259344; active = well fitted curve in the direction sought with a large enough effect; an effect the other way counts as inactive or inconclusive)
Summary of the method: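 HepG2 cells, 900/well, treated with compound plus LipidTOX Red for 24 h at 37 C; amiodarone positive and DMSO negative controls. Fixed with paraformaldehyde/Hoechst, then high-content imaging scored LipidTOX pit count and integrated intensity per well and per cell.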
% is set by controls: 0 for no effect and ±100 for the full control effect.

COP(=S)(OC)Oc1ccc([N+](=O)[O-])c(C)c1
inactive: Potency [1] | Potency [2] | Potency [3] | Potency [4] | Potency [5] | Potency [6] | Potency [7]

O=[N+]([O-])c1ccc(CCl)cc1
inactive: Potency [1] | Potency [2] | Potency [3] | Potency [4] | Potency [5] | Potency [6] | Potency [8] | Potency [7]

CN/C(=N\[N+](=O)[O-])NCc1cnc(Cl)s1
inactive: Potency [1] | Potency [2] | Potency [3] | Potency [4] | Potency [5] | Potency [6] | Potency [8] | Potency [7]

COc1ccc2c3c1O[C@H]1[C@H](O)CC[C@H]4[C@@H](C2)N(C)CC[C@@]341
inactive: Potency [1] | Potency [2] | outcome [9] | Potency [4] | Potency [5] | Potency [6] | Potency [8] | Potency [7]

c1ccc(Nc2ccc(Nc3ccccc3)cc2)cc1
inactive: Potency [1] | Potency [2] | Potency [3] | Potency [4] | Potency [5] | Potency [8]

CNC(C)(C)Cc1ccccc1
inactive: Potency [1] | Potency [2] | outcome [9] | Potency [4] | Potency [5] | Potency [6] | Potency [8] | Potency [7]

CCC(C)Nc1c([N+](=O)[O-])cc(C(C)(C)C)cc1[N+](=O)[O-] (stereo unspecified)
inactive: Potency [1] | Potency [2] | Potency [3] | Potency [4] | Potency [5] | Potency [6] | Potency [8] | Potency [7]

CN1[C@@H]2CC[C@H]1CC(O)C2 (stereo partly specified)
inactive: Potency [1] | Potency [2] | Potency [3] | Potency [4] | Potency [5] | Potency [6] | Potency [8] | Potency [7]

Cc1cc(C2CC2)nc(Nc2ccccc2)n1
inactive: Potency [1] | Potency [2] | Potency [3] | Potency [5] | Potency [7]
active: Potency [4] 24.3 µM | Potency [6] 48.6 µM

O=[N+]([O-])[O-].[Tl+]
inactive: Potency [1] | Potency [2] | Potency [4] | Potency [5] | Potency [6] | Potency [8] | Potency [7]

CCN(CC)Cc1nccn1-c1ccc([N+](=O)[O-])cc1C(=O)c1ccccc1Cl
inactive: Potency [1] | Potency [2] | PLD induction [9] 0.825% [at 7.66 µM] | Potency [4] | Potency [5] | Potency [7]

CC(=O)[O-].CC(=O)[O-].CC(=O)[O-].[Sb+3]
inactive: activity change, negative = cytotoxicity [1] -1.06% [at 3.27 µM] | viability change, negative = cytotoxic [2] 2.35% [at 3.26 µM] | activity change, negative = inhibition [4] 2.54% [at 3.27 µM] | activity change, negative = cytotoxicity [5] -3.57% [at 3.27 µM] | viability change, negative = cytotoxic [6] 5.24% [at 3.27 µM] | viability change, negative = cytotoxic [8] 4.31% [at 3.27 µM] | activity change [7] 0.122% [at 3.27 µM, hits give high values]

CC(=O)[O-].CC(=O)[O-].O.O.[Zn+2]
inactive: Potency [1] | Potency [2] | Potency [4] | Potency [5] | Potency [6] | Potency [8] | Potency [7]

C#CCO
inactive: Potency [1] | Potency [2] | Potency [4] | Potency [5] | Potency [6] | Potency [8] | Potency [7]

[Cl-].[Cl-].[Sn+2]
inactive: Potency [1] | Potency [2] | Potency [4] | Potency [5] | Potency [6] | Potency [8] | Potency [7]

c1csc(-c2ccc(-c3cccs3)s2)c1
active: Potency [4] 5.45 µM | Potency [7] 9.69 µM
inactive: Potency [1] | Potency [2] | Potency [5] | Potency [6] | Potency [8]

C=CC(=C)C
inactive: Potency [1] | Potency [2] | Potency [4] | Potency [5] | Potency [6] | Potency [8] | Potency [7]

CC(=O)C(Cl)C(=O)N(C)C (stereo unspecified)
inactive: Potency [1] | Potency [2] | Potency [4] | Potency [5] | Potency [6] | Potency [8] | Potency [7]

CCCN
inactive: Potency [1] | Potency [2] | Potency [4] | Potency [5] | Potency [6] | Potency [8] | Potency [7]

CCn1cc[n+](C)c1 (tested in a mixture with another compound)
inactive: Potency [1] | Potency [2] | Potency [4] | Potency [5] | Potency [6] | Potency [8] | Potency [7]

Oc1ccc2[nH]cc(CCCCN3CC=C(c4ccccc4)CC3)c2c1
inactive: Potency [1] | Potency [2] | outcome [9] | Potency [4] | Potency [5] | Potency [8] | Potency [7]

CCN(CC)C(=O)N[C@@H]1C=C2c3cccc4[nH]cc(c34)C[C@@H]2N(C)C1
inactive: Potency [1] | Potency [2] | outcome [9] | Potency [4] | Potency [5] | Potency [6] | Potency [7]

CNC(=O)/C=C(\C)OP(=O)(OC)OC
inactive: Potency [1] | Potency [2] | Potency [4] | Potency [5] | Potency [6] | Potency [8] | Potency [7]

CCCCc1ccccc1
inactive: Potency [1] | Potency [2] | Potency [4] | Potency [5] | Potency [6] | Potency [8] | Potency [7]

CNN
inactive: Potency [1] | Potency [2] | Potency [4] | Potency [5] | Potency [6] | Potency [8] | Potency [7]

Oc1cc(Cl)cc(Cl)c1
inactive: Potency [1] | Potency [2] | Potency [4] | Potency [5] | Potency [6] | Potency [8] | Potency [7]
